# Screening data (PubChem BioAssay)
# Hits are enriched below; roughly 19% of the tested compounds scored in any of these assays.
# TDP1 cell CPT = qHTS for Inhibitors of human tyrosyl-DNA phosphodiesterase 1 (TDP1): qHTS in cells in presence of CPT; AID 686979, 2013; chicken DT40 Tdp1-/-;hTDP1 cells + 20 nM CPT, ATP luminescence, 48 h; 420,000 tested, 12% active; Potency, µM (series often up to 46.2 µM), inactives show at the highest dose activity change, negative = growth inhibition, usual class: inhibitors; also: nearly all actives have a fitted effect of over 55% in size
#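 Cell growth measured by CellTiter-Glo luminescence after a minimum 48 h, 37 C compound exposure with 20 nM CPT in Tdp1-knockout DT40 cells stably expressing hTDP1, seeded 400/well; qHTS titration format.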
# TDP1 inh = qHTS Assay for Inhibitors of Tyrosyl-DNA Phosphodiesterase (TDP1). recombinant TDP1, AlphaScreen DNA substrate cleavage. Potency, µM (highest dose often 130 µM), without a hit: top-dose activity change, negative = inhibition, actives largely listed as inhibitors. AID 485290, 2010. Tyrosyl-DNA phosphodiesterase 1 (Homo sapiens), Q9NUW8. 350,000 tested, 0.28% active; also: nearly all actives have a fitted effect of over 40% in size
#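 E. coli-derived human Tdp1, 1 nM final. Cpd preinc 15 min RT; substrate 15 nM final, 5 min RT; AS bead mix 10 ug/ml final, 10 min RT. Signal loss = tyrosine-FITC cleavage. No-enzyme wells = max signal.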
# RORgamma inh = qHTS for inhibitors of ROR gamma transcriptional activity; Nuclear receptor ROR-gamma (Mus musculus), P51450; Drosophila S2 Gal4-RORgamma UAS-luciferase reporter, 20 h; Potency, µM (titrated, usually from 53.6 µM), for the others: top-dose activity change, negative = inhibition, actives largely listed as inhibitors; 310,000 tested, 5.4% active; also: nearly all actives have a fitted effect of over 60% in size
# Target sequence (P51450 whole entry, looked up, the tested form may be a part): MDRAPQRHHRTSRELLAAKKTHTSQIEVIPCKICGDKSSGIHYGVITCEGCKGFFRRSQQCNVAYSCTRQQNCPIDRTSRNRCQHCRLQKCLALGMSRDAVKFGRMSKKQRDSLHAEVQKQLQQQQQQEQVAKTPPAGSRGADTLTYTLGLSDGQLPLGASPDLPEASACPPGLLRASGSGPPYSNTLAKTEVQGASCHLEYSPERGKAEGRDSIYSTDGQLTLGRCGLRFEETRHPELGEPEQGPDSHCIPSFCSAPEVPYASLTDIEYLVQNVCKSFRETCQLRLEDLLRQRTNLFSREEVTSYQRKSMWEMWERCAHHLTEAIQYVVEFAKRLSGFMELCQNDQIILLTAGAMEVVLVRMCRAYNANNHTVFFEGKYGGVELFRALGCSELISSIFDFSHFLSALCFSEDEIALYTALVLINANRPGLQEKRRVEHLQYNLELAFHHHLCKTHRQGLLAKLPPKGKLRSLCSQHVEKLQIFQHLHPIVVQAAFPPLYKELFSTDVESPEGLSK
#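 Stable Schneider cell line, Gal4 DNA-binding domain fused to ROR gamma, UAS-luciferase. Cmpd 1 hr RT → CuSO4 700 uM final → 20 hr RT → luciferase reagent 10 min → luminescence.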
# VP16 counter = VP16 counterscreen qHTS for inhibitors of ROR gamma transcriptional activity; 310,000 tested, 3.5% active; Drosophila S2 Gal4-VP16 UAS-luciferase, luminescence, 20 h; AID 2546, 2010; Potency, µM (top dose mostly 53.6 µM), inactives show top-dose activity, negative = inhibition, usual class: inhibitors;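 also: Gal4-VP16 expression switched on by copper sulfate through the metallothionein promoter; nearly all actives have a fitted effect of over 50% in size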
# TDP1 cell noCPT = qHTS for Inhibitors of human tyrosyl-DNA phosphodiesterase 1 (TDP1): qHTS in cells in absence of CPT. DT40 Tdp1-/- hTDP1 cells, no CPT, ATP luminescence, 48 h. Potency, µM (series often up to 46.2 µM), without a hit: top-dose activity change, negative = growth inhibition, hits mostly inhibitors. 420,000 tested, 15% active; also: nearly all actives have a fitted effect of over 55% in size
#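 Seeded 400 DT40-hTDP1 cells/well (vehicle DMSO, no 20 nM CPT); pinned compounds; ≥48 hr at 37 °C; CellTiter-Glo luminescence as viability measure.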
# Numbers without * were called inactive; ? = inconclusive; · = not tested or not shown; ! = not active in a repeat; [ ] = dose if it differs, or a comment. Calls follow the shape of the dose curve; as a rule, active = well fitted curve in the direction sought with a large enough effect; inconclusive = small, poorly fitted or top-dose-only effect, or another doubt; inactive = no such curve, though single readings can be large; an effect the other way counts as inactive or inconclusive. % is scaled to controls: 0 for no effect and ±100 for the full control effect; potency is read from the fitted curve at half-maximal effect.
SMILES,TDP1 cell CPT,TDP1 inh,RORgamma inh,VP16 counter,TDP1 cell noCPT
CCOc1ccc(C(=O)Nc2cccc(C(=O)OCc3cc(=O)n4nc(C5CC5)sc4n3)c2)cc1,?,1.2%,·,·,?
C[C@H](CO)N1C[C@H](C)[C@@H](CN(C)S(=O)(=O)c2cccs2)Oc2ccc(NC(=O)Nc3ccc4c(c3)OCO4)cc2C1=O,20.6µM*,3.3%,·,·,18.4µM*
COC(=O)C12CC3=C[C@H](CC3=O)Cc3ccccc3[C@@H]1CNC2=O (some centres undefined),·,6.9%,-25.7%,3.9%,·
Cc1ccc(Cl)cc1Nc1nn2c(=O)c3ccc(C(=O)NCc4cccs4)cc3nc2s1,14.6µM*,-10.3%,·,·,16.4µM*
Cc1ccc2oc(-c3ccc(Cl)cc3)c(O)c(=O)c2c1,20.6µM*,0.0%,·,·,16.4µM*
CC(=O)[C@H]1[C@H](C#N)C[C@H]2[C@@H]3CC=C4C[C@@H](O)CC[C@]4(C)[C@H]3CC[C@@]21C,?,8.7%,1.5%,-2.4%,12.6µM*!
COc1ccc(CC(N)c2csc(NC(=O)Nc3ccccc3Oc3ccccc3)n2)cc1 (centres undefined),?,·,·,·,16.4µM*
CCCCn1c(N)c(C(=O)NCCN2CCOCC2)c2nc3ccccc3nc21,14.6µM*,2.1%,-12.2%,3.4%,23.1µM*
CN(C)c1ccc(P(=S)(N(C)C)N(C)C)cc1,?,3.1%,?,1.7%,?
C[N+]1=Cc2cc3c(cc2CC1)OCO3,5.0%,10.3%[56.1 µM],-0.8%,-10.6%,-10.3%
CCCCCCn1c(=O)c(C(=O)Nc2c(C)n(C)n(-c3ccccc3)c2=O)c(O)c2ccccc21,5.17µM*,·,1.5%,3.6%,6.51µM*
Cc1ccccc1N1C(=O)/C(=C/c2ccco2)C(=O)NC1=S,·,·,-22.3%,-17.5%,·
Oc1cc[c]([Hg][Cl])cc1,0.299µM*,·,2.51µM*,2.82µM*,0.266µM*
O=C(O)COc1nc(Cl)c(Cl)cc1Cl,?,8.9%,19.4%,4.9%,?
CC(C(=O)c1c[nH]c2ccccc12)N1CCSCC1 (centres undefined),-19.3%,3.0%,23.6%,14.0%,-10.3%
CNC(=O)Oc1c(C)[nH]ccc1=O,0.7%,·,·,·,-0.1%
CN(CCCCC(=O)/C=N/O)Cc1ccccc1 (tested in a mixture with another compound),-28.1%,3.6%,8.7%,-7.1%,-15.8%
O=[N+]([O-])c1ccc(NCc2ccc(Cl)cc2)c2ccncc12,23.1µM*,·,-21.3%,11.2µM*,20.6µM*
COc1ccc(C(C)=O)cc1CC(C(=O)c1ccc(C)c(C)c1)N(C)C (centres undefined),9.3%,5.4%,-10.8%,-0.9%,-20.3%
CCC(C)C1NC(=O)C2CCCN2C(=O)C(CC(C)C)OC(=O)CCNC(=O)C(C)N(C)C(=O)C(C(C)C)N(C)C1=O (centres undefined),3.26µM*,·,·,·,4.11µM*
Cc1ccccc1NC(=O)CCl,18.4µM*,·,-2.8%,6.7%,23.1µM*
CC(C(O)c1ccccc1)N(C)CCOC(c1ccccc1)c1ccccc1 (centres undefined),11.9µM*,·,·,·,15µM*
CN(C)c1ccc(CN2CCc3nc(N4CCN(c5ccccn5)CC4)ncc3C2)cc1,20.6µM*,16.2%,·,·,20.6µM*
CC1=CC(=O)C2=C(C)C[C@H](O)[C@@H]3[C@H](OC(=O)[C@H]3C)[C@@H]12,5.7%,·,·,·,16.4%
O=c1[nH]c(=S)n(-c2ccccc2F)c(O)c1C=NCc1ccco1,-3.2%,1.1%,15.5%,6.1%,2.2%
O=C1C=C2C(=CCOC2O)O1 (centres undefined),0.103µM*,5.1%[56.1 µM],1.12µM*,0.891µM*,0.146µM*
